Reference: PubChem BioAssay (NCI)
Values joined by “and” are separate entries in the source; they are usually repeats but may differ in a detail not shown here. Equal values may be shown once. Compounds without any hit were thinned out: in the full panel of roughly 83,000, 20% have a hit.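 Values shown are percent growth following 48 h exposure of cells in 96-well plates to a single concentration of compound; below 10 was considered active.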 Active and inactive are the calls of the source.

The compounds below were run on COLO 205 colon (assay: NCI-60 one-dose screen, 48 h (100 = growth as untreated, 0 = no growth, -100 = all killed)). Details: 10 µM unless noted.

| Structure (SMILES) | growth |
| --- | --- |
| CCCCCCCCn1ccc2cc(NC(=O)CN3CCN(c4nc(C)cc(N5CCCCC5)n4)CC3)ccc21 | 84.7% (inactive) |
| CC/C(=C(/c1ccc(O)cc1)c1ccc(OCCN2CCCCCC2)cc1)c1ccc(Cl)cc1 | 4.48% (active) |
| C=C(C)[C@@H]1CC[C@]2(C(=O)N3CCN(C)CC3)CC[C@]3(C)[C@H](CC[C@@H]4[C@@]5(C)CC(CCCNC(C)=O)(CCCNC(C)=O)[C@H](OC(C)=O)C(C)(C)[C@@H]5CC[C@]43C)[C@@H]12 | 106% (inactive) |
| CCN(c1cc(-c2ccc(CN3CCC(/C=C/S(=O)(=O)c4ccccc4)CC3)cc2)cc(C(=O)NCc2c(C)cc(C)[nH]c2=O)c1C)C1CCOCC1 | 99.8% (inactive) |
| Nc1nc(N)c2c(n1)NC(c1ccc(Cl)cc1)CC(c1cccc(Nc3ccncc3)c1)=N2 (stereo not given) | 50.5% (inactive) |
| C=C(c1ccc(C(=O)O)cc1)c1cc2c(cc1C)C(C)(C)CCC2(C)C | 135% (inactive) and 118% (inactive) |
| O=C1OCC2=C1C(c1cccc([N+](=O)[O-])c1)c1cc3c(cc1N2CCO)CCC3 (stereo not given) | -27.1% (active) |
| CCN(CC)/C([O-])=c1\cccc\c1=C1\N=C(c2ccccc2)N=C1[n+]1ccc(-c2ccccc2)cc1 | 108% (inactive) |
| Cc1nc(-n2[nH]c(=O)ccc2=O)sc1N=Nc1ccccc1 | 112% (inactive) |
| Cc1ccc(-c2nc3nc(-c4ccccc4)nc(N4CCCNCC4)c3o2)cc1 | -86.9% (active) |
| O=C([C@H]1C[C@H]1c1ccc(S(F)(F)(F)(F)F)cc1)N1CCN(c2cc(Cl)ccc2C(F)(F)F)CC1 | 101% (inactive) |
| OB(O)c1ccsc1-c1nc2ccc3[nH]ncc3c2c2c1CCCC2 | 41.2% (inactive) |
| CC[C@]12CN3CCc4c([nH]c5ccccc45)[C@@](C(=O)OC)(c4cc5c(cc4OC)N(C)[C@H]4[C@@](O)(C(=O)OC)[C@H](OC(C)=O)[C@]6(CC)C=CCN7CC[C@]54[C@@H]76)CC(C3)[C@H]1O2 (stereo not given in full) | -49.9% (active) |
| COC(=O)N/N=C/c1c[n+]([O-])c2ccccc2[n+]1[O-] | -45.4% (active) |
| Cn1ccnc1CN1CCSC(C(=O)Nc2ccccc2)C1 (stereo not given) | 112% (inactive) |
| CCNC(=O)Oc1ccc(/C(=C(/C)Cc2ccc(OC)cc2)c2ccc(OCCN(CC)CC)cc2)cc1 | -69.1% (active) |
| Cc1ccc(-c2nc(C#N)c(S(=O)(=O)N(C)C)o2)cc1 | 16.7% (inactive) |
| COCCn1cc(-c2nc(-c3cn(CCOC)c4ncccc34)cs2)c2ccccc21 | 18.8% (inactive) |
| Nc1nc2ccccc2c2c(=O)c3ccc(Cl)cc3sc12 | 98.4% (inactive) |
| CC[C@]1(O)CC2CN(CCc3c([nH]c4ccccc34)C(C(=O)OC)(c3cc4c(cc3OC)N(C=O)[C@H]3[C@@](O)(C(=O)OC)[C@H](OC(C)=O)[C@]5(CC)[C@@H]6C[C@@H]6CN6CC[C@]43[C@@H]65)C2)C1 (stereo not given in full) | -87.9% (active) |
| CN1CCN(CCCN2c3ccccc3Sc3ccc(Cl)cc32)CC1 | 26.8% (inactive) |
| Nc1ncc(-c2ccc3ncnc(N4CCc5ccc(Cl)cc54)c3c2)cc1C(F)(F)F | 7.3% (active) |
| CC(C)(C)c1cc(NC(=O)Nc2ccc(-c3cn4c(n3)sc3cc(OCCN5CCOCC5)ccc34)cc2)no1 | 10.7% (inactive) and -43.9% (active) |
| CC1(Cc2ccccc2)CC2=C(C(=O)O1)C(c1ccccc1)NC(=O)N2 (stereo not given) | 106% (inactive) |
| COc1cc(C=O)ccc1Oc1ccc([N+](=O)[O-])cc1[N+](=O)[O-] | 108% (inactive) |
